Active and inactive are the calls of the source. The calls were made as follows: active = hit-call score of the fitted dose curve at least 0.9, where 1 is the maximum; inactive = score below 0.9.

By AC50 is commonly meant the concentration giving half of the maximal activity seen.

A short description of the test: BSK_hDFCGF_SRB: Viability Assessment in the BioMAP Diversity Plus: hDFCGF Assay (AID 2283061). The following applies: primary human foreskin fibroblasts. The protocol:
BSK_hDFCGF is a cell-based, multiplexed-readout assay that uses foreskin fibroblast, a human skin primary cell, with measurements taken at 24 hours after chemical dosing in a 96-well plate.BSK_hDFCGF_SRB is an assay component measured in the BSK_hDFCGF assay. It measures 0.1% sulforhodamine related to cell death using Sulforhodamine staining technology.Data from the assay component BSK_hDFCGF_SRB was analyzed into 1 assay endpoint. This assay endpoint, BSK_hDFCGF_SRB, was analyzed with bidirectional fitting relative to DMSO as the negative control and baseline of activity. Using a type of viability reporter, gain or loss-of-signal activity can be used to understand changes in the signaling. Furthermore, this assay endpoint can be referred to as a primary readout, because this assay has produced multiple assay endpoints where this one serves a signaling function. To generalize the intended target to other relatable targets, this assay endpoint is annotated to the cell morphology intended target family, where the subfamily is cell conformation.
The levels of cell surface (or secreted, indicated by the prefix "s") biomarker endpoints were measured by ELISA. Overt cytotoxicity to cells in confluent adherent cultures (all systems other than the BT system) was assessed by measuring total protein levels using sulforhodamine B (SRB) staining in parallel cultures at the time of biomarker measurements, indicated as SRB endpoints. For proliferation assays for adherent cell types, individual cell types are cultured at sub-confluence and relative cell numbers quantified by SRB staining at time points optimized for each system (48 h: 3C and CASM3C systems; 72 h: BT and HDF3CGF systems; 96 h: SAg system). SRB was performed by staining cells with 0.1% SRB after fixation with 10% TCA and reading wells at 560 nm.Viability and proliferation of PBMC (T cells) was quantified by Alamar Blue reduction for the SAg and BT systems. For PBMC viability (referred to as PBMC Cytotoxicity within the assay endpoint names), cells were plated (75,000/well in a 96-well plate) and then chemical samples added for 1 h before addition of activators, SEB and TSST-1 (20 ng/mL final concentration each). Cells were incubated for 90 h. Then, Alamar Blue (20 uL/well) (Invitrogen, Cat DAL1100) was added for 6 h, and the plates were read with a fluorescence microplate reader at 546/580 nm (excitation/emission). For PBMC proliferation, cells were plated and activated as above but incubated for only 16 h prior to addition of Alamar Blue. Plates were read after 6 h.
Turning to `COCCOc1cc2cc(C(=O)NC3CCN(C(C)C)CC3)n(CC(=O)Nc3ccc(Cl)cn3)c2cn1`, the result was inactive.

For the compound `CC(O)CN(CCN(CC(C)O)CC(C)O)CC(C)O` (stereo not given), the result was inactive.

Turning to `CCCCCCCCCCCCCCCO`, the result was inactive.

On to `O=C(O)c1cc(N=Nc2ccc(S(=O)(=O)Nc3ccccn3)cc2)ccc1O`, for which the outcome was inactive.

Regarding `O=C(O)c1cccc(N(Cc2cccnc2)c2ccc(OC(F)F)c(OC(F)F)c2)c1`, the outcome was inactive.

As to `CCOC(=O)c1ccc(C2CCC(NC[C@H](O)COc3ccc(O)c(NS(C)(=O)=O)c3)CC2)cc1` (stereo not given in full), the AC50 is 5.64 µM (active).

Take `O=C1CCCCCN1`: the outcome was inactive.

`CCOCCOCCOCCO`: the result was inactive.

Take `CC(C)=CCCC(C)CCO` (stereo not given): the outcome was inactive.

Consider `Cc1ccc(C)c(O)c1`, for which the result was inactive.

Consider `CC(C)CCCCCCCOC(=O)CCCCC(=O)OCCCCCCCC(C)C`, for which the result was inactive.

In the case of `Cc1[nH]cnc1C[C@H]1CCc2c(C)c3ccccc3n2C1=O`, the result was inactive.

`Cc1ccc(S(=O)(=O)O)cc1C`: the result was inactive.

`COc1ccc(/C=C/S(=O)(=O)NC(=O)c2ccc(C)cc2Cl)cc1`: the outcome was inactive.

`CCc1cc(SCc2sc(-c3ccc(C(F)(F)F)cc3)nc2CN2CCN(c3ccc(OC)cc3)CC2)ccc1OCC(=O)O`: the AC50 is 2 µM (active).

Consider `CC(C)=CCC/C(C)=C\CO`, for which the result was inactive.

As for `COc1ccc2sc(C(=O)Nc3nnn[nH]3)c(OC(C)C)c2c1`, the half-maximal activity concentration (AC50) is 10.3 µM (active).

As to `CCCCCCCCO`, the result was inactive.

On to `NC(=O)NO`, for which the outcome was inactive.

Consider `CCN(C(=O)c1cc(C)cc(OC[C@H](C)Nc2ccncc2)c1)C(C)C`, for which the outcome was inactive.

On to `CN(C)c1ccc(N=NS(=O)(=O)O)cc1`, for which the result was inactive.

As for `C1N2CN3CN1CN(C2)C3`, the result was inactive.

For the compound `On1ccccc1=S`, the AC50 is 1.74 µM (active).

Consider `O=C1OC(=O)C2C3C=CC(C3)C12` (stereo not given), for which the result was inactive.

Take `CCCCCCc1ccc(O)cc1O`: the AC50 was 31.2 µM (active).

Regarding `CCOC(=O)COc1ccc2c(c1)CC(NCC(O)c1cccc(Cl)c1)CC2` (stereo not given), the AC50 was 26.9 µM (active).

In the case of `CC(C)=CCC/C(C)=C/CO`, the outcome was inactive.

As for `CC(C)(O)c1coc(S(=O)(=O)NC(=O)Nc2c3c(cc4c2CCC4)CCC3)c1`, the outcome was inactive.

With `CC1=CC(=O)CC(C)(C)C1`, the outcome was inactive.

On to `CC(C)CCO`, for which the result was inactive.

Take `CC(C)c1cccc(C(C)C)c1N1C(=O)c2ccc(O)cc2C1=O`: the AC50 was 14.9 µM (active).

With `CNCc1ccc(NC(=O)c2c[nH]c3c2C(=O)CCC3)cc1`, the outcome was inactive.

As to `CCCC(=O)OCC`, the result was inactive.

Turning to `CCCCC(CC)COC(=O)c1ccc(C(=O)OCC(CC)CCCC)cc1` (stereo not given), the outcome was inactive.

In the case of `CC(=O)OC[C@H]1O[C@@](COC(C)=O)(O[C@H]2O[C@H](COC(C)=O)[C@@H](OC(C)=O)[C@H](OC(C)=O)[C@H]2OC(C)=O)[C@@H](OC(C)=O)[C@@H]1OC(C)=O`, the outcome was inactive.

Turning to `COC(=O)c1c(Cl)c(Cl)c(C(=O)OC)c(Cl)c1Cl`, the result was inactive.

As to `CC(C)CC(C)(O)C#CC(C)(O)CC(C)C` (stereo not given), the result was inactive.

Turning to `O=C1CCC(N2C(=O)c3ccccc3C2=O)C(=O)N1` (stereo not given), the outcome was inactive.

Take `COc1ccc(-n2nc(C(F)F)cc2-c2ccc(S(C)=O)cc2)cc1` (stereo not given): the outcome was inactive.

For `CC(C)CCCCCCOC(=O)c1ccc(C(=O)OCCCCCCC(C)C)c(C(=O)OCCCCCCC(C)C)c1`, the outcome was inactive.

Source of the values: PubChem BioAssay (EPA / NIEHS).
